VACV Venus inh – inhibitors of vaccinia virus (Venus reporter). Vaccinia virus Venus reporter expression, fluorescence. Potency, µM (series often up to 36.5 µM), for the others: at the highest dose activity change, negative = inhibition, usual class: inhibitors. 330,000 compounds, 0.46% hits. AID 720580; calls by dose curve; tested in A549 cells; note: nearly all actives have a fitted effect of over 30% in size
AMA1 RON2 block – inhibitors of Plasmodium falciparum AMA1-RON2 interaction; AlphaScreen AMA1-biotinylated RON2 peptide binding; Potency, µM (titrated, usually from 58.2 µM), without a hit: top-dose activity change, negative = inhibition, most hits filed as inhibitors; 360,000 compounds, 0.2% hits; AID 720542;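 note: 0% = vehicle wells and -100% = peptide control; nearly all actives have a fitted effect of over 45% in size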
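AMA1 (3D7) with his tag at 25 nM final met compounds first, then biotinylated RON2 peptide at 25 nM; detection used donor plus acceptor beads, 10 µg/mL apiece, read by AlphaScreen after 30 min at room temperature.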
Pf growth 96h – inhibits malaria parasite growth, 96 h; Potency, µM (top dose mostly 28.7 µM), for the others: top-dose activity change, negative = inhibition, usual class: inhibitors; P. falciparum luciferase reporter growth, 96 h; 320,000 compounds, 6.9% hits; AID 504834
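Readout is luminescence from an integrated firefly luciferase in P. falciparum. Red cells, 2% hematocrit and 0.05% parasitemia final, were cultured with compound through two parasite generations (96 hours) at 37 C, 5% CO2.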
VACV mCherry inh – inhibitors of vaccinia virus infection (mCherry reporter signal); Vaccinia virus mCherry reporter infection, fluorescence; Potency, µM (highest dose often 36.5 µM), without a hit: at the top dose activity change, negative = inhibition, hits mostly inhibitors; 310,000 compounds, 0.63% hits; AID 720579; calls by dose curve; tested in A549 cells; note: nearly all actives have a fitted effect of over 35% in size
Pf growth 48h – inhibits P. falciparum growth in the first generation, 48 h. P. falciparum luciferase growth in erythrocytes, 48 h. 310,000 compounds, 5.9% hits. Potency, µM (series often up to 28.7 µM), inactives show top-dose activity change, negative = inhibition, most hits filed as inhibitors. AID 504832
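First compound was added to culture medium, then infected red cells at 0.1% parasitemia and 2% hematocrit (final). After incubation at 37 C under 5% CO2, luciferase detection reagent was dispensed and light output recorded.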
Numbers without * were called inactive; i = inactive; ? = inconclusive; · = no result shown; [ ] = dose if it differs, or a comment. Sampled rows, rich in hits. Any-hit rate of the full collection: about 8.7%. Unless noted, calls come from the whole dose curve; as a rule, active = well fitted curve in the direction sought with a large enough effect; inconclusive = small, poorly fitted or top-dose-only effect, or another doubt; inactive = no such curve, though single readings can be large; an effect the other way counts as inactive or inconclusive. Unless noted, % is set by controls: 0 for no effect and ±100 for the full control effect; potency is the fitted concentration of half-maximal effect.

SMILES	VACV Venus inh	AMA1 RON2 block	Pf growth 96h	VACV mCherry inh	Pf growth 48h
CC(=O)Nc1ccc(S(=O)(=O)O)c2cc(S(=O)(=O)O)c(N=Nc3ccc(N=Nc4ccc(S(=O)(=O)O)cc4)c4ccc(S(=O)(=O)O)cc34)c(O)c12	-18.6%	·	·	-19.1%	·
c1ccc2c(CNC3CCCCC3)c[nH]c2c1	·	-3.9%	13.1µM*	·	·
Cc1ccc(NC(=O)CN2C(=O)C3CC=C(Cl)CC3C2=O)cc1 (configuration not stated)	-4.1%	-4.1%	11.2%	-10.0%	35.5%
CCN(c1ccccc1)S(=O)(=O)c1cc(C(=O)Nc2ccccc2Cl)ccc1F	-20.2%	28.0%	2.94µM*	-10.4%	-4.2%
CCOC(=O)C(C)Oc1ccc(=O)n(-c2ccccc2)n1 (configuration not stated)	·	4.6%	1.85µM*	·	-2.5%
CCOC(=O)/C(C#N)=C(/C)c1ccc(OC)cc1	-6.0%	26.5%	15.1%	-11.4%	-4.2%
O=C(c1cccs1)N1N=C(c2ccccc2)CC1c1ccccc1O (configuration not stated)	?	1.4%	18.8%	-10.6%	3.29µM*
COc1ccc(CCNC(=O)CCSc2nc(-c3ccco3)cc(C(F)(F)F)n2)cc1OC	-17.0%	6.7%	?	·	9.28µM*
CC(=O)c1ccc(NC(=O)c2sc(-n3nc(C)c(CCC(C)C)c3C)nc2C)cc1	-2.1%	·	·	5.5%	·
CCCCP(=O)(CCCC)Cc1ccccc1O	?	14.3%	?	·	14.7µM*
Brc1ccc[n+](CCc2ccccc2)c1	-20.0%	·	·	-9.3%	·
COc1ccc(C(C[N+](=O)[O-])c2c(-c3ccccc3)cc3ccccn23)cc1 (configuration not stated)	-22.5%	-3.8%	5.4%[5.75 µM]	-20.5%	?
COCCn1c(SCC(=O)c2ccc(OC)cc2)nc2cc(C(=O)NC3CCCC3)ccc2c1=O	3.0%	·	·	-8.1%	·
Cc1ccc(CSc2nc3c(c(N(C)C)n2)CCCC3)cc1	?	49.3%	?	-26.8%	13.1µM*
COc1ccc(N2CCC(CNC(=S)Nc3cc(C)cc(C)c3)C2)cc1 (configuration not stated)	-27.6%	6.31µM*	?	?	9.28µM*
CCc1ccccc1-n1c(C)nc2cc(C(=O)NCCc3ccc(Cl)cc3)ccc21	-10.3%	·	·	-8.5%	·
Cc1cc(C)cc(NS(=O)(=O)c2ccc(N3CCCCS3(=O)=O)cc2)c1	-27.9%	·	·	-14.9%	·
COc1ccc(CNC(=O)C2CCN(S(=O)(=O)c3c(C)noc3/C=C/c3cccs3)CC2)cc1	-6.1%	·	·	-10.0%	·
COc1cccc(C2N(c3ccccc3)CCN2c2ccccc2)c1OC	3.5%	-23.0%	8.6%	3.9%	?
CC(C)(C)c1ccc(OCC(O)CN(CCO)CC(O)Cn2ccc3ccccc32)cc1 (configuration not stated)	·	-1.8%	?	·	11.7µM*
Cc1ccc(-n2c(=O)c3ccc(C(=O)NCc4ccco4)cc3n(Cc3ccc(Cl)cc3)c2=O)cc1	-12.8%[7.34 µM]	·	·	-8.2%[7.34 µM]	·
Cc1cccc(CNC(=O)c2cnc3sc(N4CCOCC4)nn3c2=O)c1	-5.7%	·	·	i	·
O=c1c2ccccc2nc(CSc2ncnc3nc[nH]c23)n1-c1cccc(C(F)(F)F)c1	-14.0%	2.3%	·	·	?
CC(=O)Nc1ccc(S(=O)(=O)N2CCC(N3CCN(Cc4ccc(C)cc4)C(=O)C3=O)CC2)cc1	10.6%	·	·	-3.7%	·
O=c1c2cnn(-c3ccccc3)c2nc(-c2cccs2)n1-c1ccc(Cl)cc1	0.3%	4.5%	?	-4.0%	?
SMILES	VACV Venus inh	AMA1 RON2 block	Pf growth 96h	VACV mCherry inh	Pf growth 48h
Cc1ccnc(Sc2ccc([N+](=O)[O-])cn2)n1	·	-2.9%	13.1µM*	·	?
COc1ccc(NC(=O)CN(C)S(=O)(=O)c2ccc3nc(C)sc3c2)cc1	-17.2%	·	·	i	·
CCCCCC(=O)Nc1nc(C)c(-c2csc(Nc3cc(Cl)ccc3C)n2)s1	-22.8%	-0.9%	?	?	?
C=C(C)COc1ccc(-c2ncnc(C(F)(F)F)c2-c2ccccc2)c(O)c1	9.9%	1.6%	1.65µM*	-5.0%	1.65µM*
O=C(COC(=O)c1cccc(Br)c1)NCCNC(=O)COC(=O)c1cccc(Br)c1	·	0.3%	0.415µM*	·	0.465µM*
COc1cc(CN2CCCC(C(=O)c3sccc3C)C2)cc(OC)c1O (configuration not stated)	-9.6%	-6.9%	?	?	10.8%
CN1C(=O)N(C)C(=O)C2(Cc3cc(NC(=O)c4ccc(F)cc4)ccc3N3CCCC32)C1=O (configuration not stated)	10.4%	-6.2%	14.7µM*	-16.3%	?

Screening results as filed in PubChem.
